Unmarked numbers belong to inactive results. The rule behind the calls is not given here.
biological target: Pantothenate synthetase (Mycobacterium tuberculosis (strain ATCC 25618 / H37Rv)) (UniProt P9WIL5); assay: Recombinant Mtb pantothenate synthetase (PanC) inhibitors, coupled enzyme, confirmatory (AID 375); settings: coupled enzyme assay; at 10 µM, hits give high values;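 note: 0% = full reaction with vehicle and 100% = no enzyme background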
Sequence (P9WIL5 whole entry, looked up): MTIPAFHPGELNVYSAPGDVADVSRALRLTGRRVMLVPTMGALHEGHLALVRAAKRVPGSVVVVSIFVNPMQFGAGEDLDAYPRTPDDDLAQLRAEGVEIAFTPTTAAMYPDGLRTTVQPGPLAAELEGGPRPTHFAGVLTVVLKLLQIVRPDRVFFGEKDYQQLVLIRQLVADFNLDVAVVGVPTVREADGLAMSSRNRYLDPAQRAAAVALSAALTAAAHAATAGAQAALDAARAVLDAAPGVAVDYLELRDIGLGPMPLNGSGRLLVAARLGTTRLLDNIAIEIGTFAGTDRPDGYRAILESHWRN

**Q.** Which inhibition does the source give for `COC(=O)C1=C(C)OC(N)=C(C#N)C1c1c(C)nn(-c2ccccc2)c1Cl` (configuration not stated) here?
**A.** The inhibition was 0%.

**Q.** For `Cc1noc(C)c1C(=O)N1CCN(C(=O)c2sc3cc(Cl)ccc3c2Cl)CC1`, which inhibition is on record?
**A.** The inhibition was 7%.

**Q.** `N/C(=N/O)c1nc(N2CCCC2)nc(N(c2ccccc2)c2ccccc2)n1` was tested. Which inhibition did it give?
**A.** Its inhibition is 7%.

**Q.** For `COc1ccccc1CNC(=O)CCNC(=O)Cn1ccc2ccccc2c1=O`, which inhibition is on record?
**A.** The inhibition was 6%.

**Q.** How did the inhibition turn out when `O=S(=O)(NCC(O)COCc1ccco1)c1cccs1` (configuration not stated) was run?
**A.** The inhibition was 2%.

**Q.** How did the inhibition turn out when `CCOc1ccccc1NC(=O)CSc1nnc(Cc2cccn2C)n1-c1ccc(F)cc1` was run?
**A.** The inhibition was 5%.

**Q.** With `c1ccc(OCc2nc3ccccc3[nH]2)cc1` as the molecule, how does the inhibition read?
**A.** Its inhibition is 0%.

**Q.** How did the inhibition turn out when `Cc1ccc(NC(=O)CSC2=C(C#N)C(c3ccc4c(c3)OCO4)CC(=O)N2)cc1C` (configuration not stated) was run?
**A.** The inhibition was 0%.

**Q.** How did the inhibition turn out when `COC(=O)C1CCN(C(=O)CSc2nnc(-c3ccncc3)o2)CC1` was run?
**A.** The inhibition was 0%.

**Q.** How did the inhibition turn out when `COc1cc(CC(=O)Oc2ccc3c(c2)OCO3)cc(OC)c1OC` was run?
**A.** Its inhibition is 0%.

**Q.** Which inhibition does the source give for `CC(=O)c1c(O)cc(C)n(Nc2nc(C)cc(C)n2)c1=O` here?
**A.** Its inhibition is 0%.

**Q.** `Cn1c(=O)[nH]c(=O)c2c1nc(Br)n2Cc1ccccc1F` was tested. Which inhibition did it give?
**A.** Its inhibition is 0%.

**Q.** Which inhibition does the source give for `O=C(Nc1cccc(C(=O)N2CCOCC2)c1)c1cccnc1` here?
**A.** The inhibition was 0%.

**Q.** With `COCCn1c(N)c(C(=O)Nc2sc3c(c2C(=O)OC)CCCC3)c2nc3ccccc3nc21` as the molecule, how does the inhibition read?
**A.** Its inhibition is 1%.

**Q.** `O=C(CSc1nc2c(c(=O)n1-c1ccc(F)cc1)SCC2)NCC1CCCO1` (configuration not stated) was tested. Which inhibition did it give?
**A.** Its inhibition is 6%.

**Q.** With `CCOCC(O)CS(=O)Cc1ccccc1` (configuration not stated) as the molecule, how does the inhibition read?
**A.** Its inhibition is 0%.

**Q.** How did the inhibition turn out when `COc1ccc(OC)c(CNC(=O)COc2cc(=O)n(C)c3ccccc23)c1` was run?
**A.** The inhibition was 0%.

From PubChem BioAssay
